# PubChem BioAssay AID1376 (SRMLSC, 2008)
# In all, about 220,000 compounds went through this assay and about 530 (0.24%) were called active. The entries come from a sample that favours actives as a whole. Entries with a potency or affinity are not part of this list. Unmarked numbers belong to inactive results. Cut-off read from the data, not from the text of the source: active = inhibition above about 13%; inconclusive = no clear call, values can overlap the other calls; inactive = below that.
# Target: Bifunctional protein GlmU (Mycobacterium tuberculosis (strain ATCC 25618 / H37Rv)) (UniProt P9WMN3)
# Sequence (P9WMN3 whole entry, looked up): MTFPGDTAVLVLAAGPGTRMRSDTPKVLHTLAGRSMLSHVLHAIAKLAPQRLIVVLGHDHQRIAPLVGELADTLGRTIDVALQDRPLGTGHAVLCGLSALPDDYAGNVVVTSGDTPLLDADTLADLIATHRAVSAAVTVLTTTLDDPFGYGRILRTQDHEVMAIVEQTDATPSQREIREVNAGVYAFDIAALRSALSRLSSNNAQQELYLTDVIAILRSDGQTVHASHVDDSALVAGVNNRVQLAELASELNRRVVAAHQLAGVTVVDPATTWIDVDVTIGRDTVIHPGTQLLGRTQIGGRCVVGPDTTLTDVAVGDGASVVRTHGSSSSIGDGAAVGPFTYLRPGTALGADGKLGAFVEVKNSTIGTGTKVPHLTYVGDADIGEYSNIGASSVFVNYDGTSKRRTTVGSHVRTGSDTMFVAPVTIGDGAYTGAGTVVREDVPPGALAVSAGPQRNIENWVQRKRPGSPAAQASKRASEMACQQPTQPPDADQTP
# Assay: inhibition of mycobacterial GlmU enzyme – biochemical, glucosamine-1-phosphate acetyltransferase (AID 1376);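 note: 0% = complete reaction with vehicle and 100% = reaction without substrate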
# Details: M. tuberculosis GlmU acetyltransferase enzyme assay; active compounds read high;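 tested at 30 µM in the primary screen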
row,SMILES,inhibition
1,O=C1N[C@@H](Cc2ccccc2)C(=O)N2[C@@H]1C[C@@]1(Br)c3ccccc3N(S(=O)(=O)c3ccccc3)[C@@H]21,3.3%
2,CCc1cccc(CC)c1NC(=O)COC(=O)c1ccccc1-c1nc2ccccc2s1,-1.43%
3,Cc1ccc(-c2nc(C)sc2CC(=O)NCc2ccco2)cc1,14.4% (active)
4,Cc1onc(-c2ccccc2)c1C(=O)N1CCc2ccccc21,-2.16%
5,Cc1ccc(C2=CC(C)(c3ccc(C)cc3)Nc3nc(C(F)(F)F)nn32)cc1 (stereo not drawn),-1.89%
6,CC(=O)c1ccc2c(c1)C1C=CCC1C(c1ccc(S(=O)(=O)N3CCOCC3)cc1)N2 (stereo not drawn),0.66%
7,CCOC(=O)c1[nH]c2ccc(OC)cc2c1NC(=O)c1ccc2c(c1)OCO2,-4.48%
8,CC1(C)CC(=O)C(C=Nc2ccc(Cl)cn2)=C(O)C1,13.9% (active)
9,CC(C)N1CCc2c(sc(NC(=O)c3nc4ccccc4s3)c2C(N)=O)C1,13.7% (active)
10,COc1cc2c(cc1NC(=O)Cn1cnc3c1c(=O)n(C)c(=O)n3C)oc1ccccc12,9.92%
11,O=C(CN1CCN(Cc2ccccc2Cl)CC1)N/N=C/c1ccco1,2.34%
12,Cc1ccc(CN2C(=O)N/C(=C/c3ccc(-c4ccc(C(=O)O)cc4)o3)C2=O)cc1,4.7%
13,Cc1ccc(-n2nc3c(c2NC(=O)c2c(-c4ccccc4Cl)noc2C)CSC3)cc1,4.33%
14,Cc1ccc(C(=O)/C=C/Nc2ccc(S(=O)(=O)Nc3onc(C)c3C)cc2)cc1,14.2% (active)
15,CCOC(=O)C1CCN(c2nc(C)cc(C)c2C#N)CC1,-1.41%
16,Cc1cccc(-n2nc3c(c2NC(=O)CCC2CCCCC2)CS(=O)C3)c1C (stereo not drawn),19.3% (active)
17,Cc1cc(C)cc(NC(=O)C2CCCC2)c1,9.85%
18,Cc1ccc(C(=O)OC2OC(=O)C(Cl)=C2N2CCOCC2)cc1 (stereo not drawn),7.25%
19,Cc1nc(S/C(=C/c2ccc(-c3ccc(C(=O)O)cc3)o2)C(=O)O)n[nH]1,11.3%
20,Nc1ccc(Nc2ccccc2)c(S(=O)(=O)O)c1,36.2% (active)
21,CCOc1ccc(-n2c(C)nnc2SCC(=O)N(CC)CC)cc1,-6.69%
22,Cc1ccc(NC(=O)CN2C(=O)N/C(=C/c3ccc(N4CCOCC4)cc3)C2=O)cc1,-5.18%
23,CCOC(=O)C1=C(C)Nc2nc3ccccc3n2C1c1ccc(O)cc1 (stereo not drawn),6.95%
24,O=C(O)c1ccc2c(c1)C1C=CCC1C(c1ccncc1)N2 (stereo not drawn),-9.79%
25,COc1ccc(S(=O)(=O)N2CCOCC2)cc1NC(=O)COC(=O)c1ccc(C)s1,0.67%

row,SMILES,inhibition
1,O=C(O)CNC(=O)C(Cc1ccccc1)NC(=O)OCc1ccccc1 (stereo not drawn),2.74%
2,COc1ccc(S(=O)(=O)NCC2CCCN(C(=O)CNC(C)=O)C2)cc1 (stereo not drawn),-0.35%
3,CCN(CC)c1ccc(C=C2C(=O)OC3(CCCC3)OC2=O)cc1,-0.14%
4,COc1ccc2c(OC)cc(-c3ccccc3)nc2c1,3.08%
5,COc1ccc(N(CC(=O)NN=C2CCCCCCC2)S(=O)(=O)c2ccccc2)cc1Cl,0.05%
6,Cc1ccc2c(c1)C1C=CCC1C(C(=O)O)N2 (stereo not drawn),28% (active)
7,C/C(=N\NC(=O)c1cccc(C)c1)c1cccc(NC(=O)c2ccco2)c1,21.3% (active)
8,CC1CCc2c(sc3ncnc(NS(=O)(=O)c4cccs4)c23)C1 (stereo not drawn),0.41%
9,Cc1ccc(C)n1-c1sc2c(c1C(=O)O)CCCC2,11.2%
10,O=C(NCCCN1CCOCC1)c1sc2cc(F)ccc2c1Cl,-2.73%
11,Cc1cc(C)c(OCCN2C(=O)NC(C)(C)C2=O)c(Cl)c1,14.1% (active)
12,COc1ccc(C(c2c(O)nc[nH]c2=O)c2c(O)nc[nH]c2=O)cc1,0.27%
13,COc1ccc(/C=C(\C)c2nc(C)c(-c3ccccc3)c(=O)[nH]2)cc1,4.53%
14,Cc1ccc(S(=O)(=O)N2CC(O)CC2C(=O)OCc2nc3sc(C)c(C)c3c(=O)[nH]2)cc1 (stereo not drawn),1.13%
15,O=C/C(=C\Nc1ccc(Cl)cn1)c1nc2ccccc2o1,0.28%
16,COc1ccc(-c2cc(C(=O)N3CCN(c4ccccc4OC)CC3)no2)cc1OC,-2.36%
17,CCOC(=O)Cc1c(C)[nH]n(-c2ccccc2)c1=O,0.6%
18,O=C(O)CCCCCCCC(=O)O,-3.59%
19,O=C(NCc1ccc2c(c1)OCO2)c1cc(-c2ccc(Cl)cc2Cl)on1,-0.34%
20,O=C(CCN1CCCC1)c1cccs1,-0.97%
21,CCC(C)OC(=O)C[N+](C)(C)CCOC1CC2CCC1(C)C2(C)C (stereo not drawn),-2.89%
22,O=C(CCc1nc2ccccc2[nH]c1=O)OCc1ccc(S(=O)(=O)N2CCOCC2)cc1,1.61%
23,COCCCN1C(=O)CS/C1=N\S(=O)(=O)c1ccccc1,5.52%
24,COc1ccc(/C=N/n2c(-c3cc(C)[nH]n3)n[nH]c2=S)cc1OC,5.27%
25,Nc1nc(CN2CCN(C(c3ccccc3)c3ccccc3)CC2)nc(Nc2ccccc2)n1,-2.82%

row,SMILES,inhibition
1,CC(=O)N1CC=CC1(C)C(=O)NCc1cc(F)cc(C(F)(F)F)c1 (stereo not drawn),-2.53%
2,COC(=O)c1c(NC(=O)C2COc3ccccc3O2)sc2c1CCN(C(C)=O)C2 (stereo not drawn),2.68%
3,O=C(OCC(=O)N1CCN(C(=O)c2ccco2)CC1)c1ccccc1C(=O)c1ccccc1,0.58%
4,O=C(O)c1cc2sccc2s1,1.23%
5,Cc1cccc(/C(N)=N/OC(=O)CCc2ccccc2)c1,3.83%
6,Cn1nc(-c2ccccc2)c(C(=O)NC(C(=O)O)c2ccccc2)c1Cl (stereo not drawn),1.91%
7,Cc1noc(C)c1C(=O)N1CCCc2ccccc21,-6.07%
8,CC(C)COc1ccc(C2NC(=O)NC2=O)cc1 (stereo not drawn),-0.34%
9,Cc1cccc(N2CCN(C(=O)N3CCCCC3)CC2)c1C,4.08%
10,C=CCOc1ccc(Br)cc1/C=N/O,-4.35%
11,COc1cc(NC(=O)c2cccs2)c(C(=O)OCC(=O)c2cc(C)n(-c3ccc(F)cc3)c2C)cc1OC,3.27%
12,CCCCN(CC)CCNC(=O)c1cn(-c2ccc(Cl)cc2)c(=O)c2ccccc12,-2.06%
13,COc1cc(C2C=C(c3cccs3)Nc3ncnn32)cc(OC)c1OC (stereo not drawn),-2.57%
14,NC(=O)c1ccccc1NC(=O)Nc1cccc(Cl)c1,14.1% (active)
15,CC(O)CCC(=O)NNC(=S)Nc1ccccc1 (stereo not drawn),2.51%
16,CC1=C/C(=N\OS(=O)(=O)c2ccccc2)C(C)=CC1=O,10.7%
17,COc1ccc(OCCCC(=O)NCCc2nc3ccccc3[nH]2)cc1,5.71%
18,Cc1cc2nccc(-c3ccccn3)n2n1,-6.43%
19,CCn1c2ccccc2c2cc(/C=N/n3cnnc3)ccc21,6.56%
20,COC(=O)c1ccccc1NC(=O)/C=C/c1ccco1,-3.26%
21,CCn1c2ccccc2c2cc(/C=N/n3cn[nH]c3=S)ccc21,13% (active)
22,COCCn1c(Cc2ccccc2)nnc1SCC(=O)Nc1ccccc1,2.41%
23,CN(C)S(=O)(=O)c1ccc(=S)[nH]c1,1.27%
24,Cn1c(CSCCOc2ccccc2)n[nH]c1=S,-1.84%
25,CC(=O)NNC(=O)c1cc2c3ccccc3n(C)c2s1,2.59%

row,SMILES,inhibition
1,Cc1ccc(O)c(CO)n1,15% (active)
2,O=C1C(=Cc2ccco2)C(=O)c2ccccc21,8.37%
3,COc1ccc(C(C(=O)NC(C)(C)C)N(Cc2ccc(C)cc2)C(=O)CCC(=O)Nc2cc(C)on2)cc1 (stereo not drawn),5.39%
4,COc1cc(NC(=O)Nc2ccc(Cl)c(Cl)c2)c(C(=O)O)cc1OC,0.76%
5,Cc1ccccc1NC(=O)Cn1nc(-c2ccccc2)nc1-c1ccccc1,1.21%
6,N#C/C(=C/c1ccc(-c2ccc(S(N)(=O)=O)cc2)o1)c1nc2ccccc2s1,6.34%
7,Cc1cc(C)n2nc(SCCC(=O)NCCc3ccccc3)nc2n1,-3.62%
8,COc1ccc(S(=O)(=O)N2CCCN(S(=O)(=O)c3ccc(OC)cc3C)CC2)c(C)c1,4.67%
9,CC1(C)CC(=O)C=C(NNC(=O)c2cccnc2)C1,-2.32%
10,CNC(=O)COC(=O)CCC(=O)c1cccs1,4.98%
11,COc1cc(C(=O)O)ccc1Cl,1.44%
12,Cc1nc(NC(=O)CCCC(=O)Nc2nc(C)c(C)s2)sc1C,13.9% (active)
13,Cc1ccc(NC(=O)CN2C(=O)S/C(=C\c3ccc(-c4cccc(C(=O)O)c4C)o3)C2=O)cc1C,15.4% (active)
14,O=C(O)CCCN1C(=O)/C(=C\c2ccco2)SC1=S,23.1%
15,Cc1ccc(O)c(CC(C)C)n1,6.41%
16,CC(C)NC(=O)c1ccccc1NC(=O)CS(=O)(=O)Cc1ccccc1,-2.67%
17,CCC(=O)NC1=C(NC(C)c2ccccc2)C(=O)c2ccccc2C1=O (stereo not drawn),4.92%
18,CC(=O)Nc1ccc(S(=O)(=O)Nc2nc3ccc(C)cc3s2)cc1,13.2% (active)
19,CC(C1CC2CCC1C2)n1c(-c2ccco2)n[nH]c1=S (stereo not drawn),-2.34%
20,NC(=O)CSc1nnc(Cn2cnc3ccccc32)o1,-3.79%
21,Cc1cc(/C=N/Nc2ccc([N+](=O)[O-])cn2)c(C)n1-c1ccc(C(=O)O)cc1,18.4% (active)
22,CCCCOc1ccc(NC2=NC3(CCCCC3)N=C(N)N2)cc1,-13.7%
23,COc1ccc(Br)cc1S(=O)(=O)N1CCCC1,14.1% (active)
